In PubChem BioAssay (NCATS):
Results filed as inconclusive are left out. A call without a number means that no potency is given here. Activity calls are given as the source filed them. Calls come from the whole dose curve; as a rule, active = well fitted inhibition curve with a large enough effect; inconclusive = small, poorly fitted or top-dose-only effect; inactive = flat fitted curve, though single readings scatter.

Columns and labels:
Test in all cases: qHTS profiling for inhibitors of Plasmodium falciparum proliferation (AID 504749); note: nearly all actives have a fitted effect of over 60% in size
Conditions in all cases: P. falciparum in erythrocytes, SYBR Green DNA, 72 h; series mostly up to 28.7 µM
[1] = tested on: CP291
Outline: (§1)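 Readout was DNA-dye fluorescence from lysed cultures, ex 485/em 535 nm. Parasitized red cells had grown 72 h with compound; data scaled between 0.29 uM artemisinin and DMSO wells and corrected using vehicle-only plates.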

[2] = tested on: CP297
Outline: as §1

[3] = tested on: CP305
Outline: as §1

[4] = tested on: CP315
Outline: as §1

[5] = tested on: CP325
Outline: as §1

[6] = tested on: CP329
Outline: as §1

[7] = tested on: CP335
Outline: as §1

[8] = tested on: DFO2036
Outline: as §1

[9] = tested on: DIV14
Outline: as §1

[10] = tested on: DIV17
Outline: as §1

[11] = tested on: DIV30
Outline: as §1

[12] = tested on: Dd2
Outline: as §1

[13] = tested on: ECU
Outline: as §1

[14] = tested on: FAB9
Outline: as §1

[15] = tested on: GB4
Outline: as §1

[16] = tested on: HB3
Outline: as §1

[17] = tested on: ICS
Outline: as §1

[18] = tested on: JCK
Outline: as §1

[19] = tested on: N140
Outline: as §1

[20] = tested on: P93_24
Outline: as §1
Potency is the fitted concentration of half-maximal effect.

SMILES | Potency [1] | Potency [2] | Potency [3] | Potency [4] | Potency [5] | Potency [6] | Potency [7] | Potency [8] | Potency [9] | Potency [10] | Potency [11] | Potency [12] | Potency [13] | Potency [14] | Potency [15] | Potency [16] | Potency [17] | Potency [18] | Potency [19] | Potency [20]
CCCCCCCCCCCCCCCCCC(=O)OCC(C)O (configuration not stated) | inactive | inactive | inactive | inactive | inactive | inactive | inactive | inactive | inactive | inactive | inactive | inactive | inactive | inactive | inactive | inactive | inactive | inactive | inactive | inactive
O=C(O)c1ccc(OCCn2ccnc2)cc1 | inactive | inactive | inactive | inactive | inactive | inactive | inactive | inactive | inactive | inactive | inactive | inactive | inactive | inactive | inactive | inactive | inactive | inactive | inactive | inactive
OB(O)O | inactive | inactive | inactive | inactive | inactive | inactive | inactive | inactive | inactive | inactive | inactive | inactive | inactive | inactive | inactive | inactive | inactive | inactive | inactive | inactive
O=C(O)[C@H]1CN(C/C=C/P(=O)(O)O)CCN1 | inactive | inactive | inactive | inactive | inactive | inactive | inactive | inactive | inactive | inactive | inactive | inactive | inactive | inactive | inactive | inactive | inactive | inactive | inactive | inactive
CCc1ncnc2cc(OC)c(OC)cc12 | inactive | inactive | inactive | inactive | inactive | inactive | inactive | inactive | inactive | inactive | inactive | inactive | inactive | inactive | inactive | inactive | inactive | inactive | inactive | inactive
CC(=O)Oc1cc(C(F)(F)F)ccc1C(=O)O | inactive | inactive | inactive | inactive | inactive | inactive | inactive | inactive | inactive | inactive | inactive | inactive | inactive | inactive | inactive | inactive | inactive | inactive | inactive | inactive
Cc1ccc(S(=O)(=O)NCl)cc1 | inactive | inactive | inactive | inactive | inactive | inactive | inactive | inactive | inactive | inactive | inactive | inactive | inactive | inactive | inactive | inactive | inactive | inactive | inactive | inactive
CC(C)O | inactive | inactive | inactive | inactive | inactive | inactive | inactive | inactive | inactive | inactive | inactive | inactive | inactive | inactive | inactive | inactive | inactive | inactive | inactive | inactive
O=P(O)(O)OC[C@H](O)CO | inactive | inactive | inactive | inactive | inactive | inactive | inactive | inactive | inactive | inactive | inactive | inactive | inactive | inactive | inactive | inactive | inactive | inactive | inactive | inactive
ClC(Cl)Cl | inactive | inactive | inactive | inactive | inactive | inactive | inactive | inactive | inactive | inactive | inactive | inactive | inactive | inactive | inactive | inactive | inactive | inactive | inactive | inactive
NCC[C@H](O)C(=O)N[C@@H]1C[C@H](N)[C@@H](O[C@H]2O[C@H](CN)CC[C@H]2N)[C@H](O)[C@H]1O[C@H]1O[C@H](CO)[C@@H](O)[C@H](N)[C@H]1O | inactive | inactive | inactive | inactive | inactive | inactive | inactive | inactive | inactive | inactive | inactive | inactive | inactive | inactive | inactive | inactive | inactive | inactive | inactive | inactive
NC(=S)N=Nc1ccc(NN=C(N)N)cc1 | 8.49 µM (active) | 9.53 µM (active) | 7.57 µM (active) | 8.49 µM (active) | 10.7 µM (active) | 7.57 µM (active) | 8.49 µM (active) | 5.01 µM (active) | 6.01 µM (active) | 7.57 µM (active) | 9.53 µM (active) | 2.51 µM (active) |  | 11.2 µM (active) | 6.75 µM (active) | 5.62 µM (active) | 5.01 µM (active) | 8.91 µM (active) | 7.94 µM (active) | 5.01 µM (active)
O=C(O)CC/C=C\CC[C@@H]1[C@@H](N2CCCCC2)[C@@H](O)C[C@@H]1OCc1ccc(-c2ccccc2)cc1 | inactive | inactive | inactive | inactive | inactive | inactive | inactive | inactive | inactive |  | inactive | inactive | inactive | inactive | inactive | inactive |  | inactive | inactive | inactive
